Results on 155 variants are retold here after a collection of fitness landscapes (doi:10.1016/j.celrep.2020.107928).

B1: Caulobacter ParB omega fusion; a variant is named by its letters at X, in order, B8GW30 (parent)
chain: MESVVVGEPGMSEGRRGLGRGLSALLGEVDAAPAQAPGEQLGGSREAPIEILQRNPDQPRRTFREEDLEDLSNSIREKGVLQPILVRPSPDTAGEYQIVAGERAWRAAQRAGLKTVPIMVRELDDLAVLEIGIIENVQRADLNVLEEALSYKVLMEKFERTQENIAQTIGKSXSHVANXMRLLXLPDEVQSYLVSGELTAXHARAIAAAADPVALAKQIIEGGLSVRETEALARKAPNLSAGKSKGGRPPRVKDTDTQALESDLSSVLGLDVSIDHRGSTGTLTITYATLEQLDDLCNRLTRGI

In all, about 81,000 sequences were measured (“one-hybrid fitness for binding parS DNA”: median about -0.17, highest 2% from about 0.51 on). This is one part of a sample in which the highest values are shown more often than they occur. Bounds are passed on as bounds.

In the assay the parent is B1. Nature of the assay: one-hybrid fitness for binding parS DNA (scaled: cognate 1, non-cognate 0); higher = stronger binding. The note with it: with parS DNA site. The essentials:
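Fitness here means the log change in variant-to-wild-type read ratio between plasmids sequenced before and after selection. That scale was set so cognate equals 1 and non-cognate equals 0. The selection was a bacterial one-hybrid screen of Caulobacter ParB libraries, four specificity codons randomised, in E. coli USO carrying a HIS3 reporter with the site 19 bp from the promoter, grown 48 hours at 37°C on M9-minus-histidine with 0.1 mM IPTG and 5 mM 3-AT.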
Consider DRAS, for which the “one-hybrid fitness for binding parS DNA” value was not above 0.2.

As to GTSE, the “one-hybrid fitness for binding parS DNA” value was not above 0.2. As for LHRT, the figure is not above 0.2. Consider RCDN, for which the “one-hybrid fitness for binding parS DNA” value was found to be 0.376. For the variant RRYN, the “one-hybrid fitness for binding parS DNA” value is 0.557. Turning to RCRN, the “one-hybrid fitness for binding parS DNA” value is 0.387. Next, RRRN: 0.788; RCYN: 0.545; RPYN: not above 0.2. Consider KAEG, for which the “one-hybrid fitness for binding parS DNA” value is not above 0.2. Next, AMIC: not above 0.2; RPAA: not above 0.2.

RDAA: the “one-hybrid fitness for binding parS DNA” value was not above 0.2. With RGAA, the “one-hybrid fitness for binding parS DNA” value turned out to be 0.32.

With RCAA, the “one-hybrid fitness for binding parS DNA” value is 0.596.

Regarding RWAA, the “one-hybrid fitness for binding parS DNA” value turned out to be 0.378.

For the variant RFAA, the “one-hybrid fitness for binding parS DNA” value came to 0.559. For RFFA, the “one-hybrid fitness for binding parS DNA” value turned out to be 0.492. RSAA: the “one-hybrid fitness for binding parS DNA” value turned out to be 0.554.

Take EFAA: the “one-hybrid fitness for binding parS DNA” value was not above 0.2. As for QVSF, the “one-hybrid fitness for binding parS DNA” value was not above 0.2. With LAKQ, the “one-hybrid fitness for binding parS DNA” value is not above 0.2.

As to WWDC, the “one-hybrid fitness for binding parS DNA” value was not above 0.2. Turning to RWHK, the “one-hybrid fitness for binding parS DNA” value is not above 0.2. With RQFT, the “one-hybrid fitness for binding parS DNA” value came out at 0.759. As for RQAD, the figure is not above 0.2; as for RQAN, 0.419. On to RQAT, for which the “one-hybrid fitness for binding parS DNA” value turned out to be 0.884. RQFQ: the “one-hybrid fitness for binding parS DNA” value was not above 0.2. Regarding RQFR, the “one-hybrid fitness for binding parS DNA” value was not above 0.2.

Consider MIFS, for which the “one-hybrid fitness for binding parS DNA” value was not above 0.2. For the variant SNTE, the “one-hybrid fitness for binding parS DNA” value was not above 0.2. In the case of YHPR, the “one-hybrid fitness for binding parS DNA” value is not above 0.2. RCGL: the “one-hybrid fitness for binding parS DNA” value is not above 0.2. As for LEEV, the figure is not above 0.2; as for SVPL, not above 0.2; as for GMVS, not above 0.2. Turning to QIKS, the “one-hybrid fitness for binding parS DNA” value is not above 0.2. RDWT: the “one-hybrid fitness for binding parS DNA” value was not above 0.2. Next, RMWN: 0.43; RMWH: 0.231.

For the variant RMWT, the “one-hybrid fitness for binding parS DNA” value worked out at 0.904.

REWT: the “one-hybrid fitness for binding parS DNA” value is not above 0.2.

Turning to RSWT, the “one-hybrid fitness for binding parS DNA” value was 0.756.

Consider RCWT, for which the “one-hybrid fitness for binding parS DNA” value was found to be 0.908. Consider RPWT, for which the “one-hybrid fitness for binding parS DNA” value was not above 0.2. As for RGWT, the “one-hybrid fitness for binding parS DNA” value is 0.388.

As to TNVG, the “one-hybrid fitness for binding parS DNA” value is not above 0.2. As for AFWR, the figure is not above 0.2; as for TISC, not above 0.2. As for RCEF, the figure is not above 0.2; as for RPFS, not above 0.2; as for RSFD, not above 0.2. For RSFS, the “one-hybrid fitness for binding parS DNA” value turned out to be 1.01. As for RSFP, the figure is not above 0.2; as for RCFS, 1.03; as for RCFD, not above 0.2.

Take QAPG: the “one-hybrid fitness for binding parS DNA” value was not above 0.2. Consider YKDR, for which the “one-hybrid fitness for binding parS DNA” value is not above 0.2.

Take IDIG: the “one-hybrid fitness for binding parS DNA” value is not above 0.2.

Take RRGG: the “one-hybrid fitness for binding parS DNA” value was 0.698. As for RRGF, the “one-hybrid fitness for binding parS DNA” value was not above 0.2. As for RRSG, the “one-hybrid fitness for binding parS DNA” value was 0.711. Take RRSY: the “one-hybrid fitness for binding parS DNA” value was 0.46.

With RRYK, the “one-hybrid fitness for binding parS DNA” value is not above 0.2. On to RRGY, for which the “one-hybrid fitness for binding parS DNA” value worked out at 0.361. For RRCG, the “one-hybrid fitness for binding parS DNA” value came out at 0.758.

On to RRYG, for which the “one-hybrid fitness for binding parS DNA” value stood at 0.769. Turning to RRCR, the “one-hybrid fitness for binding parS DNA” value is not above 0.2.

For the variant DRSG, the “one-hybrid fitness for binding parS DNA” value was not above 0.2.

In the case of RRCN, the “one-hybrid fitness for binding parS DNA” value was 0.452. On to RRYR, for which the “one-hybrid fitness for binding parS DNA” value was not above 0.2.

On to QRNI, for which the “one-hybrid fitness for binding parS DNA” value was not above 0.2.

Regarding RLLW, the “one-hybrid fitness for binding parS DNA” value was 0.241. Turning to FRGV, the “one-hybrid fitness for binding parS DNA” value was not above 0.2. On to TALQ, for which the “one-hybrid fitness for binding parS DNA” value was not above 0.2. As for TKKR, the “one-hybrid fitness for binding parS DNA” value was not above 0.2. Next, PENA: not above 0.2. As for HIPD, the figure is not above 0.2; as for EYSL, not above 0.2; as for NRNG, not above 0.2. DRRG: the “one-hybrid fitness for binding parS DNA” value is not above 0.2.

Take RRQQ: the “one-hybrid fitness for binding parS DNA” value is not above 0.2.

With NRRG, the “one-hybrid fitness for binding parS DNA” value is not above 0.2. Consider RRDG, for which the “one-hybrid fitness for binding parS DNA” value stood at 0.888. RRQG: the “one-hybrid fitness for binding parS DNA” value amounted to 0.727. Next, RRNG: 0.704; RRQY: 0.441.

Turning to RRRG, the “one-hybrid fitness for binding parS DNA” value came out at 0.706. Next, RRNE: not above 0.2; DRDG: not above 0.2. As to YVYG, the “one-hybrid fitness for binding parS DNA” value was not above 0.2. Next, RGYW: not above 0.2. Next, HTNV: not above 0.2; TDNV: not above 0.2; ASRA: not above 0.2. Turning to KASS, the “one-hybrid fitness for binding parS DNA” value is not above 0.2. For EPDT, the “one-hybrid fitness for binding parS DNA” value was not above 0.2. With GAHV, the “one-hybrid fitness for binding parS DNA” value was not above 0.2. For SLDA, the “one-hybrid fitness for binding parS DNA” value is not above 0.2.

LSDS: the “one-hybrid fitness for binding parS DNA” value was not above 0.2.

On to IIGF, for which the “one-hybrid fitness for binding parS DNA” value was not above 0.2. RRLK: the “one-hybrid fitness for binding parS DNA” value is not above 0.2. Next, RRHG: 0.72; RRHM: 0.424; RRLG: 0.794. Next, RRHY: 0.446.

Turning to RRLR, the “one-hybrid fitness for binding parS DNA” value is not above 0.2.

With PSWH, the “one-hybrid fitness for binding parS DNA” value was not above 0.2. Consider LPFA, for which the “one-hybrid fitness for binding parS DNA” value was found to be 0.253. Turning to KMLG, the “one-hybrid fitness for binding parS DNA” value is not above 0.2. For FRSR, the “one-hybrid fitness for binding parS DNA” value is not above 0.2. Take LSWR: the “one-hybrid fitness for binding parS DNA” value was not above 0.2. For the variant TGKS, the “one-hybrid fitness for binding parS DNA” value was not above 0.2. Next, LTAC: not above 0.2; RKNK: not above 0.2; RKWP: not above 0.2. For RKCT, the “one-hybrid fitness for binding parS DNA” value amounted to 0.803. Consider RKWH, for which the “one-hybrid fitness for binding parS DNA” value is not above 0.2. On to RKSF, for which the “one-hybrid fitness for binding parS DNA” value was not above 0.2. For RKCY, the “one-hybrid fitness for binding parS DNA” value worked out at 0.369. Turning to RKNT, the “one-hybrid fitness for binding parS DNA” value came to 0.723. Turning to RKWT, the “one-hybrid fitness for binding parS DNA” value was 0.759. As to RKNM, the “one-hybrid fitness for binding parS DNA” value is 0.234. For RKCK, the “one-hybrid fitness for binding parS DNA” value was not above 0.2. Take RKST: the “one-hybrid fitness for binding parS DNA” value is 0.749. As for RKSQ, the figure is not above 0.2; as for AHCT, not above 0.2; as for SYTS, not above 0.2. As for LAQL, the figure is not above 0.2; as for LSDG, not above 0.2; as for ISTA, not above 0.2.

Take MTHL: the “one-hybrid fitness for binding parS DNA” value was not above 0.2.

Turning to CYFG, the “one-hybrid fitness for binding parS DNA” value was not above 0.2. For RKLH, the “one-hybrid fitness for binding parS DNA” value was found to be 0.223.

For RKIT, the “one-hybrid fitness for binding parS DNA” value worked out at 0.675. Turning to RKYT, the “one-hybrid fitness for binding parS DNA” value came out at 0.868.

Regarding RKLT, the “one-hybrid fitness for binding parS DNA” value was 0.856.

Take RKHP: the “one-hybrid fitness for binding parS DNA” value was not above 0.2. Regarding RKYF, the “one-hybrid fitness for binding parS DNA” value is not above 0.2. Next, RKIY: 0.352. Next, RKPT: 0.412.

Regarding RKYK, the “one-hybrid fitness for binding parS DNA” value is not above 0.2. Next, RKHH: not above 0.2. As for RKHT, the “one-hybrid fitness for binding parS DNA” value came to 0.756. As for RKLN, the figure is 0.351.

Consider YKNL, for which the “one-hybrid fitness for binding parS DNA” value is not above 0.2. VDMS: the “one-hybrid fitness for binding parS DNA” value was not above 0.2. Consider HRNI, for which the “one-hybrid fitness for binding parS DNA” value was not above 0.2. Take NWKR: the “one-hybrid fitness for binding parS DNA” value was not above 0.2.

As to FKRH, the “one-hybrid fitness for binding parS DNA” value was not above 0.2.

In the case of TTLP, the “one-hybrid fitness for binding parS DNA” value was not above 0.2. In the case of LGQS, the “one-hybrid fitness for binding parS DNA” value was not above 0.2. Consider DPGV, for which the “one-hybrid fitness for binding parS DNA” value was not above 0.2. For ITRV, the “one-hybrid fitness for binding parS DNA” value was not above 0.2.
